This is a sample that favours compounds with a hit; in the whole collection about 19% have one here.
IL-1B inflam inh: blocks inflammasome-driven IL-1 beta release. THP-1 LPS/ATP IL-1B secretion, AlphaLISA, 16 h; stronger effect = lower value. activity change, % at 57.5 µM. 360,000 tested, 4.7% active. AID 743279; in the data active means activity change below about -50%; inconclusive means mostly about -30% to -49%
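THP-1 cells pretreated 1 hr with compounds (up to 57.5 uM final), then stimulated with LPS (250 ng/mL final) plus ATP (1.25 mM final); secreted IL-1B measured by AlphaLISA after 16 hr, decreased signal indicating inhibition.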
HT1080 IDH1KD tx: toxicity to HT-1080 IDH1 knockdown cells (counter line); HT-1080 IDH1 knockdown viability, ATP luminescence, 48 h; Potency, µM (titrated, usually from 46.1 µM), without a hit: top-dose activity, negative = toxicity, usual class: cytotoxic; 360,000 tested, 2% active;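 further: potency means the concentration at half of the fitted maximal effect; 0% = DMSO wells and -100% = cell-free medium wells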
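In this qHTS, HT-1080 cells depleted of IDH1 are exposed for 48 h at 37 °C to compound titrations. Toxicity is scored from CellTiter-Glo luminescence, with DMSO as full viability and medium alone as none.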
HT1080-NT tox: kills 2HG-producing HT-1080-NT fibrosarcoma cells | Potency, µM (doses to about 46.1 µM), for the others: at the highest dose activity, negative = less viability, usual class: cytotoxic | AID 686970 | HT-1080-NT fibrosarcoma viability, CellTiter-Glo ATP luminescence, 48 h | 360,000 tested, 1.6% active;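 further: NT is the 2HG producing partner of a matched IDH1 knockdown line; potency means the concentration at half of the fitted maximal effect; 0% = DMSO-treated cells and -100% = media-only wells without cells; nearly all actives have a fitted effect of over 55% in size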
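A 48-hour cytotoxicity screen used HT-1080-NT cells plated 2 hours before compound delivery. ATP-based CellTiter-Glo luminescence measured viability, normalized to DMSO and no-cell controls.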
TDP1 cell noCPT: qHTS for Inhibitors of human tyrosyl-DNA phosphodiesterase 1 (TDP1): qHTS in cells in absence of CPT | Potency, µM (doses to about 46.2 µM), without a hit: at the highest dose activity change, negative = growth inhibition, usual class: inhibitors | 420,000 tested, 15% active | DT40 Tdp1-/- hTDP1 cells, no CPT, ATP luminescence, 48 h | AID 686978, 2013; further: potency means the concentration at half of the fitted maximal effect; nearly all actives have a fitted effect of over 55% in size
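A cellular qHTS used chicken DT40 cells lacking endogenous Tdp1 but carrying stably transfected human TDP1. Compounds were applied without camptothecin, and cell growth kinetics were judged by ATP-dependent luminescence after ≥48 hr.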
DT40 TDP1 CPT: growth inhibition of DT40 Tdp1-/-;hTDP1 cells with camptothecin (screen for TDP1 inhibitors). chicken DT40 Tdp1-/-;hTDP1 cells + 20 nM CPT, ATP luminescence, 48 h. 420,000 tested, 12% active. Potency, µM (series often up to 46.2 µM), inactives show at the highest dose activity change, negative = growth inhibition, actives largely listed as inhibitors; further: potency means the concentration at half of the fitted maximal effect; nearly all actives have a fitted effect of over 55% in size
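Cell growth measured by CellTiter-Glo luminescence after a minimum 48 h, 37 C compound exposure with 20 nM CPT in Tdp1-knockout DT40 cells stably expressing hTDP1, seeded 400/well; qHTS titration format.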
The depositor's hits bear a star; ? = inconclusive; . = not tested or not shown; ! = not confirmed by another sample; [ ] = remark or other dose. Unless noted, the call rests on the fitted dose curve; in most records, active means well fitted curve in the direction sought with a large enough effect; inconclusive means small, poorly fitted or top-dose-only effect, or another doubt; inactive means no such curve, though single readings can be large; an effect the other way counts as inactive or inconclusive. Unless noted, on the % scale 0 is the no-effect control and ±100 the full control effect.

SMILES | IL-1B inflam inh | HT1080 IDH1KD tx | HT1080-NT tox | TDP1 cell noCPT | DT40 TDP1 CPT
COc1ccc(C(=O)c2[nH]c(N)c(C(N)=O)c2-c2ccc(OC)c(OC)c2)cc1 | -0.8 | ? | 24.9% | -19.1% | 5.9%
NC(Cc1ccc(F)cc1)c1csc(Nc2ccccn2)n1 (centres undefined) | -50.7* | 23.1µM* | ? | 16.4µM* | ?
CC(C)C(=O)c1cn(Cc2ccccc2C#N)c2ccccc12 | -14.0 | -24.2% | -24.3% | ? | ?
O=C(N/N=C/c1c(O)n(CCc2ccccc2)c(=O)[nH]c1=O)c1ccncc1 | 2.3 | 6.7% | 4.7% | ? | -7.3%
O=C1CN=C(c2ccc[nH]2)c2cc(Cl)ccc2N1 | 4.8 | -11.4% | -4.3% | 0.0326µM* | 0.164µM*
COc1ccc(C=C2C(=O)NC(=S)NC2=O)cc1OC | 1.0 | 19.3% | 9.6% | -14.0% | -9.0%
O=C(c1ccc(CNS(=O)(=O)c2ccc(Br)cc2)cc1)N1CCC2(CC1)OCCO2 | 24.6 | -0.8% | 0.4% | 9.2µM* | ?
COC(=O)C1=C(c2ccc(F)cc2OCc2ccccc2)C[C@@H]2CC[C@H]1N2C | -18.3 | 0.0% | -0.3% | 16.4µM* | 23.1µM*
CCCCn1c(CN2CCN(c3ccc(F)cc3)CC2)nc2c1c(=O)n(C)c(=O)n2C | 47.3 | -2.7% | 1.1% | 1.64µM* | 1.64µM*
COc1ccc(N2C(=O)/C(=C/c3ccc(N(C)C)o3)C(=O)NC2=S)cc1 | -2.1 | 7.7% | -0.9% | -5.4% | -18.1%
O=[N+]([O-])c1ccc(Oc2ccc(N=C=S)cc2)cc1 | . | . | . | 11.9µM* | ?
CC(C)NC(=O)Cn1cc(C(=O)c2ccccc2)c2ccccc21 | -1.8 | 4.0% | -0.6% | -33.1% | 5.5%
Cc1nn(CC(C)C)c(Cl)c1C(=O)NC1CCCC1 | -9.6 | -0.5% | 1.9% | 5.4% | 4.3%
Cc1ccc(/C=C2\C(=O)NC(=S)N(c3ccc(F)cc3)C2=O)s1 | -107.8* | ? | ? | 5.8µM* | 2.91µM*
CCC1C(=O)OCC1Cc1cncn1C (centres undefined) | . | . | . | -6.2% | 6.5%
Cc1noc(C)c1CC(=O)N1CCCC(N2CCN(c3ccccc3F)CC2)C1 (centres undefined) | -3.9 | -2.2% | -0.2% | -14.0% | -10.8%
O=c1[nH]c(=O)n(-c2ccccc2)c(O)c1/C=C1/C(c2ccccc2)=Nc2ccccc21 | 22.1 | 2.06µM* | 4.11µM* | 2.31µM* | 2.06µM*
OCCN(CCO)CCO | . | . | . | 1.2% | 15.5%
Cc1c2cnn(CC(=O)N3CCC4(CC3)OCCO4)c(=O)c2c(C)n1Cc1cccc(Cl)c1 | -2.2 | -1.8% | 17.0% | -25.9% | ?
Cc1cccc(NC(=S)N/N=C/c2ccc([N+](=O)[O-])s2)c1 | 0.0 | ? | 17.8µM* | 7.94µM* | 12.6µM*
COc1ccc(/C=C/C=C2C(=O)NC(=S)NC2=O)cc1 | ? | -4.4% | 2.4% | 3.26µM* | 3.26µM*
COc1ccc(Br)cc1C1SCC(=O)Nc2c1c(C)nn2-c1ccccc1C (centres undefined) | . | . | . | 18.4µM* | ?
Cc1cccc2c1=NC(=O)/C(=C/c1c(O)[nH]c(=O)[nH]c1=O)C=2 | 13.9 | -4.5% | 1.5% | -28.6% | ?
COC(=O)C1=C(c2ccccc2OCc2ccccc2)C[C@@H]2CC[C@H]1N2C(=O)NCc1ccc([N+](=O)[O-])cc1 | -52.6* | ? | ? | ? | 23.1µM*
CCOC(=O)c1c(-n2c(C)cc(/C=C3/C(=O)NC(=O)N(CC)C3=O)c2C)sc2c1CCCC2 | 6.0 | 6.1% | -1.4% | ? | 16.4µM*
SMILES | IL-1B inflam inh | HT1080 IDH1KD tx | HT1080-NT tox | TDP1 cell noCPT | DT40 TDP1 CPT
Cc1ccccc1C(=O)Nc1sc2c(c1C(=O)O)CCC(C(C)(C)C)C2 (centres undefined) | . | . | . | 4.61µM* | 10.3µM*
Cc1cccn2c(=O)c3c(nc12)N1CCCCC1C1(C3)C(=O)N(C)C(=O)N(C)C1=O (centres undefined) | 31.4 | 8.2% | 21.5% | ? | -6.0%
COc1cccc(CN2CCN(C(=O)COc3ccc4ccccc4c3)CC2)c1 | 5.2 | -12.8% | -16.4% | ? | ?
CC1OC(C)OC(C)O1 (centres undefined) | . | . | . | -23.7% | 14.9%
Cc1ccccc1-n1nc(C)c2c1NC(=O)CSC2c1ccccc1C(F)(F)F (centres undefined) | . | . | . | ? | 25.9µM*
CN(c1ccccc1)P(=O)(N1CC1)N1CC1 | 8.9 | -3.2% | 8.1% | 4.11µM* | 2.59µM*
O=[N+]([O-])c1ccc(N2CCCC2)c2ccncc12 | 15.4 | -20.7% | -6.6% | 20.6µM* | ?
O=C(N[C@H]1CP(=O)(Oc2ccccc2)O[C@H](COCc2ccccc2)[C@H]1O)C(Cl)(Cl)Cl (some centres undefined) | 2.0 | 1.5% | 1.2% | -25.7% | -4.1%
O=C(c1ccccc1F)c1cn(Cc2ccc(F)cc2)c2ccccc12 | ? | -5.9% | 0.2% | ? | 16.4µM*
O=[N+]([O-])c1ccc(F)c([N+](=O)[O-])c1 | . | . | . | ? | 5.6%
C=C1C2CC[C@@]3(C)C(c4ccoc4)OC(=O)C[C@@]13OC1CC(=O)C(C)(C)C(C(OC(C)=O)C(=O)OC)[C@@]12C (some centres undefined) | . | . | . | -13.6% | ?
COC(=O)C1=C(c2cccc(NC(C)=O)c2)C[C@@H]2CC[C@H]1N2C | 4.1 | 11.9% | 15.6% | -7.0% | -1.2%
O=c1[nH]cc(F)c(=O)[nH]1 | 19.3 | ? | ? | 16.4µM* | 18.4µM*
CCOC(=O)c1[nH]c2ccc(OC)cc2c1C(SCC(=O)O)c1ccc(C(F)(F)F)cc1 (centres undefined) | -8.4 | ? | ? | 3.8% | 18.1%
C[C@]12CC[C@@H](O)CC1=CCC1C2CC[C@@]2(C)C1CC[C@@H]2O (some centres undefined) | 33.7 | 8.8% | -1.2% | -1.2% | -7.7%
CC(C)CCCC(C)C1CCC2C3CC(O)[C@@]4(O)CC(O)CC[C@@]4(C)C3CC[C@@]12C (some centres undefined) | . | . | . | 18.4µM* | ?

Screening data (PubChem)
